# Data published in paper PMC7862700, “An all-to-all approach to the identification of sequence-specific readers for epigenetic DNA modifications on cytosine”.
# Legend:
# Test in all cases: DAPPL (digital affinity profiling via proximity ligation, sequencing); 10 mM Tris-HCl pH 7.5, 50 mM NaCl, 1 mM DTT, 4% glycerol, room temperature, 30 min; GST-TFs on glutathione beads, 16-mer random dsDNA library, 0.1% formaldehyde crosslink after washing; high values mean tight binding
# FEV = target: T1, FEV (Homo sapiens, UniProt Q99581 1-238); details: protein: recombinant; tags: N-terminal GST; dsDNA, one strand shown
# T1 sequence: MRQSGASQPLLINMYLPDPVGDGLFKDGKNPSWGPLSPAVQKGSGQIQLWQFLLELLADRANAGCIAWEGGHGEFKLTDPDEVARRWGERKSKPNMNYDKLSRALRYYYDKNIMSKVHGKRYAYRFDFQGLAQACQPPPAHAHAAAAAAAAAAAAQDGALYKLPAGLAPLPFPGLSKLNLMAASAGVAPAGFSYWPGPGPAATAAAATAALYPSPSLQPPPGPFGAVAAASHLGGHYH
# Outline: (§1)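 Binding signal is each hexamer's read frequency for a factor divided by its frequency in the tag-only sample. The factors were GST-fused human transcription factors from yeast, captured on glutathione beads, DNA-barcoded and pooled with that sample. Pools were incubated with 200 nmole of a random double-stranded 16-mer DNA library in Tris/NaCl/DTT/glycerol buffer at room temperature for 30 min, then washed, crosslinked with 0.1% formaldehyde, proximity-ligated with BsaI/T4 ligase (1 h, 37 °C), PCR-amplified and sequenced on an Illumina NextSeq500.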
# ETV5 = ETV5 (Homo sapiens, UniProt P41161 1-510); details: protein: recombinant; tags: N-terminal GST; dsDNA, one strand shown
# ETV5, sequence (P41161 whole entry): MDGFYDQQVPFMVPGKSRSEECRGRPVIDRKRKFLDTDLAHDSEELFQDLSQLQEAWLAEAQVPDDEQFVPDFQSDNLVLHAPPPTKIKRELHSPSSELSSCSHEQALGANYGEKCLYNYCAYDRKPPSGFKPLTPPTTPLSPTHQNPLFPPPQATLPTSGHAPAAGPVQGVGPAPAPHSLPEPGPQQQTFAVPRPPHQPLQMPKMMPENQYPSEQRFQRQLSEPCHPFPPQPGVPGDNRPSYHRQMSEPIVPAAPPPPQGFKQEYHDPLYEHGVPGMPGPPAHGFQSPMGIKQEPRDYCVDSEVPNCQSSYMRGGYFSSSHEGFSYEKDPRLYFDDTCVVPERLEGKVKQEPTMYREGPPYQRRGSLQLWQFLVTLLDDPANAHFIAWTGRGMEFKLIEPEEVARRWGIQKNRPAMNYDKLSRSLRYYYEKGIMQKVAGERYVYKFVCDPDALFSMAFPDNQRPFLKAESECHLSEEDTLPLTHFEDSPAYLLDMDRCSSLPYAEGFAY
# Outline: as §1
# HSF1 = HSF1 (Homo sapiens, UniProt Q00613 1-529); details: protein: recombinant; tags: N-terminal GST; chain copies: 3; dsDNA, one strand shown
# HSF1, sequence (Q00613 whole entry): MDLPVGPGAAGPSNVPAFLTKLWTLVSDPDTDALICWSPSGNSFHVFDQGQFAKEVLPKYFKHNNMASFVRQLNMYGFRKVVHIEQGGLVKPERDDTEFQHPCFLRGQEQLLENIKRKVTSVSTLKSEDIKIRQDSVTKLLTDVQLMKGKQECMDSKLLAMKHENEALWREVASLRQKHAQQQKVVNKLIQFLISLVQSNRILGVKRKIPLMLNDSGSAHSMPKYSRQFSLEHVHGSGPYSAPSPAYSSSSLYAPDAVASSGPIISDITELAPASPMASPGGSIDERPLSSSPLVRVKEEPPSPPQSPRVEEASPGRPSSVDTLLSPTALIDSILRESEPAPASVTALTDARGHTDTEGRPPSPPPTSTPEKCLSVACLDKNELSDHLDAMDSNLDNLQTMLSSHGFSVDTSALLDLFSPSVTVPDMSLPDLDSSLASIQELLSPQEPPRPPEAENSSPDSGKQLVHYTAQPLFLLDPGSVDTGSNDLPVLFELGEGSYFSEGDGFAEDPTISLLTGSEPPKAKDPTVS
# Outline: as §1
# SPIC = target: T2, SPIC (Homo sapiens, UniProt Q8N5J4 1-248); details: protein: recombinant; tags: N-terminal GST; dsDNA, one strand shown
# T2 sequence: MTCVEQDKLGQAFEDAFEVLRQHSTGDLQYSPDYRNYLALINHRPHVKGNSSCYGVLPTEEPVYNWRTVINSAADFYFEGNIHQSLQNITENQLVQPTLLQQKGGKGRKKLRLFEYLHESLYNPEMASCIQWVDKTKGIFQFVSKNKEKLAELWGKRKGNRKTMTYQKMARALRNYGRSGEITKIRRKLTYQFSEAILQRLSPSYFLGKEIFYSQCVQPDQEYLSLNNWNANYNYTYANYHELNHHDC
# Outline: as §1
# ELF4 = ELF4 (Homo sapiens, UniProt Q99607 1-663); details: protein: recombinant; tags: N-terminal GST; dsDNA, one strand shown
# ELF4, sequence (Q99607 whole entry): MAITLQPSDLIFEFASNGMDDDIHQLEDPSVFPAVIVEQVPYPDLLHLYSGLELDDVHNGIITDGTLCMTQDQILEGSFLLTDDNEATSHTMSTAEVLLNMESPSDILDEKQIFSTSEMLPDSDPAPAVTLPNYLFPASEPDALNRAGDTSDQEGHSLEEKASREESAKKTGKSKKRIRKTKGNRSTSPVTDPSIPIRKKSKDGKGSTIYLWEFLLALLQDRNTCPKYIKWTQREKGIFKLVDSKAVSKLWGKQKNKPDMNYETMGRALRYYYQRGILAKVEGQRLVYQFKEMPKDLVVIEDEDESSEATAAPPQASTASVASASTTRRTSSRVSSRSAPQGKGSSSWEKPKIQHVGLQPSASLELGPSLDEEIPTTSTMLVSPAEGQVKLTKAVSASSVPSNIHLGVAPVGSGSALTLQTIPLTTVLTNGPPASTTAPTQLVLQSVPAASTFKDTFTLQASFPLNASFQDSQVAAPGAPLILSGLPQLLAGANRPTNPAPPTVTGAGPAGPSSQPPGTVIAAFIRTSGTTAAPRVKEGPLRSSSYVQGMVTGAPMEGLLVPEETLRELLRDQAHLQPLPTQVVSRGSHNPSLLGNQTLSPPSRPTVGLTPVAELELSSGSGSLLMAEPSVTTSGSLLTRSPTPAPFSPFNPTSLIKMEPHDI
# Outline: as §1
# ELK4 = target: T3, ELK4 (Homo sapiens, UniProt P28324-2 1-405); details: protein: recombinant; tags: N-terminal GST; dsDNA, one strand shown
# T3 sequence: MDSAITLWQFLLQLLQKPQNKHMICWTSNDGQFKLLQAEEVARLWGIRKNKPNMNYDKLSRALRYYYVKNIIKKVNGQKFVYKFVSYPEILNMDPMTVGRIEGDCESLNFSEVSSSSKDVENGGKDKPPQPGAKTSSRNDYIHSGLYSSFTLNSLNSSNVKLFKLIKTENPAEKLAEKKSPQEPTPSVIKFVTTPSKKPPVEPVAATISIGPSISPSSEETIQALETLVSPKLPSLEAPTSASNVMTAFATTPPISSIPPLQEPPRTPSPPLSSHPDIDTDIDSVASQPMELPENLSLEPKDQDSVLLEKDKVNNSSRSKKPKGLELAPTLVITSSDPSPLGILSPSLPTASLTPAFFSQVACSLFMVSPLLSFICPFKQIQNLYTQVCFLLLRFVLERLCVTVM
# Outline: as §1
# ETV2 = target: T4, ETV2 (Homo sapiens, UniProt O00321 1-342); details: protein: recombinant; tags: N-terminal GST; dsDNA, one strand shown
# T4 sequence: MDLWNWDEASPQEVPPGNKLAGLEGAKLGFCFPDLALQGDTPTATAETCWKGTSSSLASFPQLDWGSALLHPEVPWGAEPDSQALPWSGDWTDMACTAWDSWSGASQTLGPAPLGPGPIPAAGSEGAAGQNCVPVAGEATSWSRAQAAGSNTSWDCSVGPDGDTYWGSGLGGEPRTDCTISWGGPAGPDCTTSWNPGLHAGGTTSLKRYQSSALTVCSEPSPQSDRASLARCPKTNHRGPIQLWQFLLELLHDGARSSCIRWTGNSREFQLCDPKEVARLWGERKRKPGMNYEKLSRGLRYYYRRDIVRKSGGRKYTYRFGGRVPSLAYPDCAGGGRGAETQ
# Outline: as §1
# ELF3 = target: T5, ELF3 (Homo sapiens, UniProt P78545 1-371); details: protein: recombinant; tags: N-terminal GST; dsDNA, one strand shown
# T5 sequence: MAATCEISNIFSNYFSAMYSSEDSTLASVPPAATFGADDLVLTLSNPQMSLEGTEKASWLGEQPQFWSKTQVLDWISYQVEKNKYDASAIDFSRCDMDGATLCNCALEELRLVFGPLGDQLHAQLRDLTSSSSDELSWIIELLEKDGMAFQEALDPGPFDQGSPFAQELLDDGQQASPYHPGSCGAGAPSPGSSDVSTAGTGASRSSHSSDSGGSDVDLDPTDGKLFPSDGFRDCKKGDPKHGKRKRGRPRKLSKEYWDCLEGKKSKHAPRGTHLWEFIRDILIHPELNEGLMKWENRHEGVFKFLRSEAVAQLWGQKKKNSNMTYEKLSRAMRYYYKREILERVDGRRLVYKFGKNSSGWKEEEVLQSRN
# Outline: as §1
# CRX = CRX (Homo sapiens, UniProt O43186 1-299); details: protein: recombinant; tags: N-terminal GST; dsDNA, one strand shown
# CRX, sequence (O43186 whole entry): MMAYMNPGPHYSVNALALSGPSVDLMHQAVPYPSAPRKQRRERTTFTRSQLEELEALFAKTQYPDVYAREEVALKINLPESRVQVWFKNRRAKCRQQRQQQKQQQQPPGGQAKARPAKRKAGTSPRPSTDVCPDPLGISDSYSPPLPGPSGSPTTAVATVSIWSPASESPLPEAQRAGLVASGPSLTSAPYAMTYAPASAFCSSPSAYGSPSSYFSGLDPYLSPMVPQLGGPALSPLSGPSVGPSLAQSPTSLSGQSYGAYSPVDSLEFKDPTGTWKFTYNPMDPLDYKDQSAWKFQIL
# Outline: as §1
# ETV1 = ETV1 (Homo sapiens, UniProt P50549 1-477); details: protein: recombinant; tags: N-terminal GST; dsDNA, one strand shown
# ETV1, sequence (P50549 whole entry): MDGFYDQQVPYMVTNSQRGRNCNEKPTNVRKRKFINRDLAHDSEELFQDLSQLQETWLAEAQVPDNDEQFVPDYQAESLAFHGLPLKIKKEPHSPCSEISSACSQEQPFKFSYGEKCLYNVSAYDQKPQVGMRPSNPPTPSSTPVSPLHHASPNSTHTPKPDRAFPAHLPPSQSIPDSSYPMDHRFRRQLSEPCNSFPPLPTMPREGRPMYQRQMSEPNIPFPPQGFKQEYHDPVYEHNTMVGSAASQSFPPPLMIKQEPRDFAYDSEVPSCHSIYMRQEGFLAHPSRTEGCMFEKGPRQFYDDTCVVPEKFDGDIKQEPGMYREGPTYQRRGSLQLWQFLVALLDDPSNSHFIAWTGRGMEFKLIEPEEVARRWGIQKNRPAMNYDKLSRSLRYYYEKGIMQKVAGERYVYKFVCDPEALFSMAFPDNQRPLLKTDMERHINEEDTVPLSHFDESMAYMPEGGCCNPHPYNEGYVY
# Outline: as §1
# ERF = target: T6, ERF (Homo sapiens, UniProt P50548 1-548); details: protein: recombinant; tags: N-terminal GST; dsDNA, one strand shown
# T6 sequence: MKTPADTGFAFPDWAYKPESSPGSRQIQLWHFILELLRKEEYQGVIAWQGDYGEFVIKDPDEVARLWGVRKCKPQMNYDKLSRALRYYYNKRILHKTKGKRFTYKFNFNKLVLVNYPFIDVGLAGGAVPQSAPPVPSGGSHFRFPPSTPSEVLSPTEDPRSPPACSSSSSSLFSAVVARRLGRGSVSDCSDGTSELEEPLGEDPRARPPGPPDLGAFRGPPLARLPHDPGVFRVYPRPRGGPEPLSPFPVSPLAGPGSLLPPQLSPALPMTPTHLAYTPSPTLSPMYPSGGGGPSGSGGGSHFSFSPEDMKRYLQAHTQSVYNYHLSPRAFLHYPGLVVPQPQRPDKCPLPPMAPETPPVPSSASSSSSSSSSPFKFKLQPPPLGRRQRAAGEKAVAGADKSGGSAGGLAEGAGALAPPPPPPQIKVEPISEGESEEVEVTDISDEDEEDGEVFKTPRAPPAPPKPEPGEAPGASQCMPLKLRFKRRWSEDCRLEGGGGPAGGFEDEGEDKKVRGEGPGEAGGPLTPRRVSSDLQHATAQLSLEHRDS
# Outline: as §1
# ETV3L = target: T7, ETV3L (Homo sapiens, UniProt Q6ZN32 1-361); details: protein: recombinant; tags: N-terminal GST; dsDNA, one strand shown
# T7 sequence: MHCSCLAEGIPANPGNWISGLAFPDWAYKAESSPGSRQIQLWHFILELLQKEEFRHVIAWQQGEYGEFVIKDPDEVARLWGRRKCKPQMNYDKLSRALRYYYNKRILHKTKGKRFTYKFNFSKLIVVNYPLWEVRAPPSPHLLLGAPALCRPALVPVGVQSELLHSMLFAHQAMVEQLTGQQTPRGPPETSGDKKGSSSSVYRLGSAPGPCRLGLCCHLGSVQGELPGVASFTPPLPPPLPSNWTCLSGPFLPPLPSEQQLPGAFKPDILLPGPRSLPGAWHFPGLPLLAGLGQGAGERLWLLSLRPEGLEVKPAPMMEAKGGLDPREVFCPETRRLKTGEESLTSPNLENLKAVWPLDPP
# Outline: as §1
# ETS2 = target: T8, ETS2 (Homo sapiens, UniProt P15036 1-469); details: protein: recombinant; tags: N-terminal GST; dsDNA, one strand shown
# T8 sequence: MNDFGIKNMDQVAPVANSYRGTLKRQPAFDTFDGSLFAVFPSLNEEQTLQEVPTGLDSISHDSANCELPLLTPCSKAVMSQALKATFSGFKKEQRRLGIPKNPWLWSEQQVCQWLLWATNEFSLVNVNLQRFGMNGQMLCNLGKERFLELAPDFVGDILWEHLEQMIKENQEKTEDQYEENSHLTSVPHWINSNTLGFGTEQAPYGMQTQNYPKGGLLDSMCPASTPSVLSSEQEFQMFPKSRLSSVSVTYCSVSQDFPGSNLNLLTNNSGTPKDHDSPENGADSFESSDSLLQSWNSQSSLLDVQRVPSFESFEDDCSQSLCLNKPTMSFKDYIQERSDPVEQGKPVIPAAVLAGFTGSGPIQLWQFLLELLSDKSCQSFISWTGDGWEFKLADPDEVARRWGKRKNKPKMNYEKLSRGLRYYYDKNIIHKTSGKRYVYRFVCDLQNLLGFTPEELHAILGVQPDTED
# Outline: as §1
# SPDEF = target: T9, SPDEF (Homo sapiens, UniProt O95238 1-335); details: protein: recombinant; tags: N-terminal GST; dsDNA, one strand shown
# T9 sequence: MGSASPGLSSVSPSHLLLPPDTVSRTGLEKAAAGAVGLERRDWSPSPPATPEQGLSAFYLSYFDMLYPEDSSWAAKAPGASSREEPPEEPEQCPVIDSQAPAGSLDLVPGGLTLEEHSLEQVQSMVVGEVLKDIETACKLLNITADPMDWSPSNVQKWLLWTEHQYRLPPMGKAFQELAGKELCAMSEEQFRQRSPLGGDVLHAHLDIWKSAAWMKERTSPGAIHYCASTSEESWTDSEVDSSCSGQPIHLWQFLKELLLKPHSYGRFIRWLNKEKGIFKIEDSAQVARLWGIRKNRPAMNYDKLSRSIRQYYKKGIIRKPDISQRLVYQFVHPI
# Outline: as §1
# ETV7 = target: T10, ETV7 (Homo sapiens, UniProt Q9Y603 1-341); details: protein: recombinant; tags: N-terminal GST; dsDNA, one strand shown
# T10 sequence: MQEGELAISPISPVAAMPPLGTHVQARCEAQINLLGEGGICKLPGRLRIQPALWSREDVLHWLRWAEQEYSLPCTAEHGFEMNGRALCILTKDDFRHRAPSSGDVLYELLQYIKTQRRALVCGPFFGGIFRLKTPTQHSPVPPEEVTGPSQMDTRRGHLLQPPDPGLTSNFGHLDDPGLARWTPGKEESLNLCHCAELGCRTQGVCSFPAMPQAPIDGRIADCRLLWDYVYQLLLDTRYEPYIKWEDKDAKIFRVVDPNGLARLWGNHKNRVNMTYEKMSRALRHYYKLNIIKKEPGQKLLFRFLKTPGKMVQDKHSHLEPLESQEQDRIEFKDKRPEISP
# Outline: as §1
# ELF5 = target: T11, ELF5 (Homo sapiens, UniProt Q9UKW6-2 1-255); details: protein: recombinant; tags: N-terminal GST; dsDNA, one strand shown
# T11 sequence: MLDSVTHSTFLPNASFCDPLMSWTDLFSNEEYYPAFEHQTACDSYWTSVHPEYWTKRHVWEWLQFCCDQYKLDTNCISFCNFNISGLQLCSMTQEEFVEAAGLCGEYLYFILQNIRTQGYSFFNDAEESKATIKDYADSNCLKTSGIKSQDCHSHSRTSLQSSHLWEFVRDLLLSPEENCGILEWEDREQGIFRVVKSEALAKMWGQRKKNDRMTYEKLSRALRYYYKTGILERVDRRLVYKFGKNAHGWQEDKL
# Outline: as §1
# ETV3 = target: T12, ETV3 (Homo sapiens, UniProt P41162-2 1-143); details: protein: recombinant; tags: N-terminal GST; dsDNA, one strand shown
# T12 sequence: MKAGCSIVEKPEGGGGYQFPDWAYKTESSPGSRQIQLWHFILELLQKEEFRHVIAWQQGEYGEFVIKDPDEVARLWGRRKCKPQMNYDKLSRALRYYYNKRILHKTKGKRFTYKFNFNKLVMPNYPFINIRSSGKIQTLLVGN
# Outline: as §1
# ETV6 = ETV6 (Homo sapiens, UniProt P41212 1-452); details: protein: recombinant; tags: N-terminal GST; dsDNA, one strand shown
# ETV6, sequence (P41212 whole entry): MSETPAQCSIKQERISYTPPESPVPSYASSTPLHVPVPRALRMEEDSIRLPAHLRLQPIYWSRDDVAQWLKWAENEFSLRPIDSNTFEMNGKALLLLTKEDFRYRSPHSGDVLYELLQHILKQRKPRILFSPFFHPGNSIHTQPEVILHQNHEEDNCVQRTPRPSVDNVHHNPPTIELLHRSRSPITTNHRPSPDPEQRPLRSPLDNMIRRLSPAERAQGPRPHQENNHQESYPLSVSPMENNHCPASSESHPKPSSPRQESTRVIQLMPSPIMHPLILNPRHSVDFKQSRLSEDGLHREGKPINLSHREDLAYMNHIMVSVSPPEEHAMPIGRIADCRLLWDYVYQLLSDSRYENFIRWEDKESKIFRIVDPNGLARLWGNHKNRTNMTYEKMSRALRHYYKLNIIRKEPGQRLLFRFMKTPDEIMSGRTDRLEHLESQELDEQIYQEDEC
# Outline: as §1
sequence,measurement,setting,value
ATTCTC,binding signal,FEV,"1.32 fold enrichment (6-mer frequency, TF over GST control)"
same,binding signal,ETV5,"1.31 fold enrichment (6-mer frequency, TF over GST control)"
same,binding signal,HSF1,"2.42 fold enrichment (6-mer frequency, TF over GST control)"
same,binding signal,SPIC,"1.15 fold enrichment (6-mer frequency, TF over GST control)"
same,binding signal,ELF4,"1.35 fold enrichment (6-mer frequency, TF over GST control)"
same,binding signal,ELK4,"1.25 fold enrichment (6-mer frequency, TF over GST control)"
same,binding signal,ETV2,"1.36 fold enrichment (6-mer frequency, TF over GST control)"
same,binding signal,ELF3,"1.2 fold enrichment (6-mer frequency, TF over GST control)"
same,binding signal,CRX,"1.69 fold enrichment (6-mer frequency, TF over GST control)"
same,binding signal,ETV1,"1.23 fold enrichment (6-mer frequency, TF over GST control)"
same,binding signal,ERF,"1.22 fold enrichment (6-mer frequency, TF over GST control)"
same,binding signal,ETV3L,"1.31 fold enrichment (6-mer frequency, TF over GST control)"
same,binding signal,ETS2,"1.19 fold enrichment (6-mer frequency, TF over GST control)"
same,binding signal,SPDEF,"1.19 fold enrichment (6-mer frequency, TF over GST control)"
same,binding signal,ETV7,"1.23 fold enrichment (6-mer frequency, TF over GST control)"
same,binding signal,ELF5,"1.26 fold enrichment (6-mer frequency, TF over GST control)"
same,binding signal,ETV3,"1.17 fold enrichment (6-mer frequency, TF over GST control)"
same,binding signal,ETV6,"1.23 fold enrichment (6-mer frequency, TF over GST control)"
